This is a sample that favours compounds with a hit; in the whole collection about 3.3% have one here.
RE007 growth inh: less growth of the S. pombe RE007 Vpr strain | 360,000 compounds, 0.21% hits | S. pombe RE007 Vpr strain, BacTiter-Glo ATP luminescence, 24 h | Potency, µM (series often up to 92.2 µM), for inactives: top-dose activity change, negative = less growth, hits mostly inhibitors; active means well fitted falling curve with a large enough effect; inconclusive means small, poorly fitted or top-dose-only effect; inactive means no such curve, though single readings can be large or run the other way; further: on the % scale 0 is the no-effect control and ±100 the full control effect; nearly all actives have a fitted effect of over 50% in size
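Fission yeast strain RE007, carrying one chromosomally integrated HIV-1 vpr copy, was seeded at OD 0.01 in PMG+AL medium with 23 nL pinned compound. After 24 h at 30 °C and 99% humidity, viability was read by BacTiter-Glo luminescence.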
Sm TGR inh: S. mansoni TGR enzyme inhibition; Potency, µM (top dose mostly 114 µM), inactives show at the highest dose activity change, negative = inhibition, hits mostly inhibitors; purified TGR, DTNB reduction, TNB absorbance 405 nm; Q962Y6; 360,000 compounds, 3% hits; AID 485364; further: on the % scale 0 is the no-effect control and ±100 the full control effect; nearly all actives have a fitted effect of over 60% in size
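TGR 20 nM + NADPH 100 uM (dispensed conc.), cpd preinc 15 min RT; start with NADPH (500 uM addition) then DTNB (15 mM addition). Kinetic TNB absorbance, 405 nm filter. Four-parameter Hill fit across titration.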
TbPYK inhibitor: T. brucei pyruvate kinase inhibition; 410,000 compounds, 0.12% hits; AID 624173; Q57TT1; TbPYK enzyme, Kinase-Glo Plus ATP luminescence, 45 min; Potency, µM (doses to about 76.8 µM), for the others: at the top dose activity, negative = inhibition, actives largely listed as inhibitors; further: on the % scale 0 is the no-effect control and ±100 the full control effect; nearly all actives have a fitted effect of over 50% in size
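T. brucei PYK with substrate was exposed to pin-transferred compounds across a concentration series, then started with 130 uM ADP (final). After 45 min at room temperature, Kinase-Glo Plus luminescence was read, normalized and curve-fitted.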
AmpC no deterg: blocks E. coli AmpC beta-lactamase in detergent-free assay; 330,000 compounds, 0.52% hits; AID 485341; AmpC nitrocefin hydrolysis, absorbance 480 nm, 0.0001% Triton; Potency, µM (doses to about 57.1 µM), for inactives: at the highest dose activity change, negative = inhibition, usual class: inhibitors;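 further: plate controls were no compound for no effect and no enzyme for full effect; nearly all actives have a fitted effect of over 20% in size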
Target sequence (P00811 whole entry, looked up): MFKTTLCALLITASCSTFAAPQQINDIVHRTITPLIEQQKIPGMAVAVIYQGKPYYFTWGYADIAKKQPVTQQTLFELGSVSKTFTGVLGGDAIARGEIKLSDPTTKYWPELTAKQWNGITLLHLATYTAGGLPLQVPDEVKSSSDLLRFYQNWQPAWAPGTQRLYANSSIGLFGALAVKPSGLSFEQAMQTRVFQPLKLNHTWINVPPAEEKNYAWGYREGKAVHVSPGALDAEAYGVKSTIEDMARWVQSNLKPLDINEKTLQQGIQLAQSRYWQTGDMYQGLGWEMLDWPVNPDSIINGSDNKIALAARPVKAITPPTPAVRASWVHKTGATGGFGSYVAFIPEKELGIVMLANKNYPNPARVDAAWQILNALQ
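AmpC (5.3 nM in the dispensed reagent) in 20 mM phosphate pH 7.0 with 0.01% (detergent screen) or 0.0001% Triton X-100 was preincubated with compounds for 15 min at room temperature. Nitrocefin was then added from an 800 uM solution, and hydrolysis was followed at 480 nm.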
AmpC inh detg: inhibitors of E. coli AmpC beta-lactamase with detergent. AID 485294. AmpC hydrolysis of nitrocefin, absorbance 480 nm, 0.01% Triton. Potency, µM (doses to about 114 µM), for inactives: at the top dose activity change, negative = inhibition, hits mostly inhibitors. P00811. 370,000 compounds, 0.041% hits;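 further: 0% = no-compound wells and -100% = no-enzyme wells; nearly all actives have a fitted effect of over 25% in size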
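AmpC (5.3 nM in the dispensed reagent) in 20 mM phosphate pH 7.0 with 0.01% (detergent screen) or 0.0001% Triton X-100 was preincubated with compounds for 15 min at room temperature. Nitrocefin was then added from an 800 uM solution, and hydrolysis was followed at 480 nm.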
SARS PLP yeast: inhibitors of SARS-CoV papain-like protease in yeast; S. cerevisiae expressing SARS-CoV PLpro, growth rescue; Potency, µM (highest dose often 32.9 µM), without a hit: at the top dose activity, positive = growth rescue, most hits filed as activators; 330,000 compounds, 0.19% hits; AID 485353; calls by dose curve; further: 0% is about no effect; nearly all actives have a fitted effect of over 55% in size
* marks the source's active call; other numbers are inactive results; ? = inconclusive; . = no result shown. Unless noted, the call rests on the fitted dose curve; in most records, active means well fitted curve in the direction sought with a large enough effect; inconclusive means small, poorly fitted or top-dose-only effect, or another doubt; inactive means no such curve, though single readings can be large; an effect the other way counts as inactive or inconclusive. Potency means the concentration at half of the fitted maximal effect.

SMILES	RE007 growth inh	Sm TGR inh	TbPYK inhibitor	AmpC no deterg	AmpC inh detg	SARS PLP yeast
Oc1c(C=NCc2ccc(F)cc2)[nH]c2ccc(Br)c(Cl)c12	.	31.6µM*	.	-44.5%	-4.2%	?
COc1ccc(-n2nc3c(c2NC(=O)COc2cccc(OC)c2)CS(=O)(=O)C3)cc1	14.0%	31.6µM*	-11.0%	-41.1%	?	-0.5%
Cn1c(=O)c2c(SCC(=O)N3CCc4ccccc43)nc(-c3cccc(F)c3)nc2n(C)c1=O	.	1.3%	4.4%	.	15.7%	.
COC(=O)c1ccccc1NC(=O)Cn1c(=O)n(CCCC(=O)NCc2ccccc2OC)c(=O)c2ccccc21	.	10.0%	-0.4%	.	10.5%	.
COc1ccc(N2Cc3ccccc3C2=O)cc1	?	2.8%	-25.8%	-19.1%	-4.8%	-11.9%
CC(=O)c1cccc(OCc2cc(C(=O)N3C[C@@H](C)O[C@@H](C)C3)no2)c1	-0.4%	3.16µM*	0.8%	3.4%	-6.8%	0.4%
Cc1cc(C)cc(-n2ccnc(NCc3ccc(F)cc3)c2=O)c1	.	1.5%	-1.1%	.	-2.5%	.
CC(C)[C@H]1CN=C2N(CCNC(=O)CCC3CCCCC3)[C@H](Cc3ccc(O)cc3)CN21	-11.2%	7.94µM*	-18.0%	15.0%	4.1%	-3.3%
Cc1cc(C)nc(/N=C2\NC(=O)CC(C(=O)O)N2c2ccc(Cl)cc2)n1 (stereo not given)	3.5%	2.3%	5.7%	8.91µM*	?	4.4%
CC(=O)NCCNc1nc2cc(-c3ccccc3CO)sc2c(=O)n1C	28.2µM*	.	-4.7%	.	.	.
O=[N+]([O-])c1ccc(N2CCNCC2)cc1NCc1ccco1	.	-6.5%	33.9%	17.8µM*	-10.5%	16.7%
COc1ccc(C[C@H]2CN3C(=NC[C@@H]3C(C)C)N2CCNC(=O)CCC2CCCCC2)cc1	7.4%	-1.6%	1.7%	60.7%	8.3%	0.9%
CCOc1ccc2nc(Cl)c(C3CC(c4ccc(C)cc4)=NN3C(=O)CCCC(=O)O)cc2c1 (stereo not given)	.	-3.9%	-5.7%	.	5.7%	.
Cc1ccc(N2C(=O)CSC23C(=O)N(CC(=O)NC2CCCCC2)c2ccccc23)cc1C (stereo not given)	.	5.6%	-2.1%	.	-2.2%	.
CC(O)CCC(=O)NNC1CC(=O)N(c2ccccc2)C1=O (stereo not given)	11.2%	-6.3%	3.6%	-6.9%	-2.3%	1.0%
CC(C)c1ccc(S(=O)(=O)N2CCC(C(=O)NCC3(N(C)C)CCCCC3)CC2)cc1	-28.9%	-2.0%	-9.4%	55.8%	-2.1%	-0.1%
NC(=O)c1ccc(-n2c(CCC(=O)O)ccc2-c2cccs2)cc1	5.0%	2µM*	-17.4%	71.5%	?	-6.2%
Cc1ccc(C)n1-c1ccc(C(=O)O)cc1	.	17.8µM*	.	-23.0%	4.1%	21.9%
Cn1c(=O)c2c(ncn2CC(=O)N/N=C/C(Cl)=C/c2ccccc2)n(C)c1=O	5.5%	-2.1%	-1.4%	1.8%	5.3%	?
CCc1ccc(NC(=O)C(C)Sc2nc(-c3ccco3)c(C#N)c(=O)[nH]2)cc1 (stereo not given)	-6.8%	39.8µM*	0.0%	-31.9%	-12.9%	13.9%
COc1cc2c(C#CCCCO)c(-c3ccc(C#N)cc3)oc(=O)c2cc1OC	4.3%	31.6µM*	-1.0%	-0.2%	-4.3%	-10.9%
COc1ccc(NC(=O)C(=O)NCCc2ccc(OC)c(OC)c2)c(OC)c1	.	1.6%	1.5%	.	3.2%	.
O=C(CCl)Nc1ccc2c(c1)OCO2	21.9%	15.8µM*	-3.5%	-22.7%	-6.4%	28.0%
CCOC(=O)c1ccc(N2CCN(c3cccc(Cl)c3)CC2)c(NC(=O)Nc2ccc(OC)cc2OC)c1	.	2.8%	-14.4%	.	7.0%	.
Cc1ccc(N2C(=O)C3C4C=CC(CNC(=S)Nc5cccc(Cl)c5)(O4)C3C2=O)cc1 (stereo not given)	10µM*	3.98µM*	-4.2%	?	-5.3%	-79.4%
SMILES	RE007 growth inh	Sm TGR inh	TbPYK inhibitor	AmpC no deterg	AmpC inh detg	SARS PLP yeast
Cc1ccc(-n2ncc3c(NCc4ccco4)ncnc32)c(C)c1	12.6%	39.8µM*	0.1%	-24.2%	?	-11.6%
O=C(NCc1ccco1)c1cccc(NC(=O)c2ccco2)c1	3.7%	44.7µM*	?	-29.1%	-2.7%	-2.6%
Nc1cc(OC(=O)c2ccco2)nn1S(=O)(=O)c1ccc(F)cc1	-15.0%	31.6µM*	-8.3%	-25.2%	2.5%	-11.7%
CC(=O)c1ccc(OCc2cc(C(=O)N(C)Cc3ccccn3)no2)cc1	1.9%	12.6µM*	-4.8%	100.5%	0.0%	0.0%
CCOc1cc(-c2ccc3c(c2)OCO3)cc(=O)c2c(C)oc(C)c12	.	35.5µM*	.	-22.9%	?	-0.1%
NC(=O)c1cccc(N=Cc2cc(Cl)cc(Cl)c2O)c1	-12.7%	.	-26.2%	4.3%	0.4%	1.4%
CC(=O)Nc1ccc(C)cc1	2.1%	0.0%	-2.0%	-6.5%	-5.8%	-6.1%
COC(=O)c1c(NC(=O)CCc2ccc(C)o2)sc(C)c1C	33.8%	39.8µM*	-18.6%	-10.4%	7.4%	-17.9%
O=C(N/N=C/C=C/c1ccco1)c1ccncc1	-9.7%	28.2µM*	-10.1%	-8.0%	-5.8%	0.4%
Cc1ccc(NC(=O)CN2C(=O)CCc3cc(S(=O)(=O)N4CCOCC4)ccc32)cc1F	.	-1.3%	-6.0%	.	11.1%	.
CCC1(c2ccccc2)C(=O)N(C(=O)OC(C)(C)C)N1C(=O)OC(C)(C)C (stereo not given)	-8.8%	-25.2%	-4.7%	-0.4%	-7.4%	3.8%
COC(=O)c1ccc(CSc2nc3scc(-c4cccs4)c3c(=O)[nH]2)o1	-2.0%	?	0.6%	10µM*	-10.3%	0.0%
COc1cccc(NC(=O)C2CCCN2S(=O)(=O)c2ccc3nc(-c4ccccc4)[nH]c3c2)c1 (stereo not given)	.	10.6%	1.1%	.	21.9%	.
COc1ccccc1C(=O)Oc1cc(N)n(S(=O)(=O)c2ccc(C)cc2)n1	-1.0%	-28.3%	-5.3%	-28.4%	-8.9%	-3.3%
CCn1ccc2cc(S(=O)(=O)N3CCCN(C(=O)Nc4ccccc4C(F)(F)F)CC3)ccc21	.	-3.7%	2.0%	.	21.6%	.
O=C(c1ccc2nc(-c3ccco3)c(-c3ccco3)nc2c1)N1CCN(c2ccccc2)CC1	7.2%	35.5µM*	-22.5%	95.5%	?	-10.7%
CCCn1c(=O)c2sccc2n2c(CCCC(=O)Nc3ccc(C)c(F)c3)nnc12	.	2.4%	3.1%	.	20.8%	.
NC(=S)N/N=C/c1ccc(-n2nncc2-c2ccc(Cl)cc2)cc1	2.5%	5.6%	7.4%	-54.5%	-5.2%	10µM*
CCCCCCCCC[n+]1cccc2c3ccccc3ccc21	9.1%	2.0%	-0.1%	68.9%	-0.3%	-38.9%

Assay outcomes deposited in PubChem BioAssay by National Center for Advancing Translational Sciences (NCATS).
